# NPC1 promoter act: qHTS Assay for NPC1 Promoter Activators; Huh7 NPC1 promoter luciferase reporter, 24 h; hit rate 2.4% among 320,000; Potency, µM (series often up to 9.22 µM), usual class: activators; further: nearly all actives have a fitted effect of over 60% in size
#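 In 1536-well qHTS, Huh7 cells harboring an NPC1 promoter–luciferase construct received compound for 24 h; activation was quantified by luminescence following luciferase reagent addition.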
# ELG1 genotoxic: qHTS screen for small molecules that induce genotoxicity in human embryonic kidney (HEK293T) cells expressing luciferase-tagged ELG1. HEK293T ELG1-luciferase reporter, luminescence, 16 h. Potency, µM (top dose mostly 46 µM), hits mostly activators. hit rate 1.3% among 330,000; further: nearly all actives have a fitted effect of over 60% in size
#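 Quantitative HTS format in 1536-well plates. HEK293T ELG1-luciferase reporter cells receive test compound and are incubated 16 hr at 37 °C, 5% CO2; ONE-Glo added, 30 min room temperature, then luminescence read.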
# SMN2 splice enh: qHTS Assay for Enhancers of SMN2 Splice Variant Expression. HEK293 SMN2-luciferase splicing reporter, luminescence, 30-36 h. Potency, µM (top dose mostly 46.1 µM), most hits filed as activators. hit rate 2.8% among 210,000. AID 1458, 2008; further: nearly all actives have a fitted effect of over 55% in size
#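 HEK293 cells carry an SMN2 minigene-luciferase reporter in which exon 7 inclusion puts luciferase in frame. Cells were seeded at 2000 cells/well, attached for 10-12 hours, then exposed to compounds for 30-36 hours at 37C before ONE-Glo luminescence.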
# KinaseGlo FLuc: Counterscreen for Luciferase (Kinase-Glo TM) Inhibition. Luciferin 4-monooxygenase (Photuris pensylvanica), Q27757. hit rate 0.28% among 200,000. Kinase-Glo luciferase, ATP luminescence, 8 min. Potency, µM (titrated, usually from 38.3 µM), actives largely listed as inhibitors; further: nearly all actives have a fitted effect of over 60% in size
#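 Luminescence was the read-out, taken after 8-minute incubation at ambient temperature. Luciferase turned over luciferin with 10 uM ATP in imidazole pH 7.2 buffer containing KCl, MgCl2, Tween 20 and BSA.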
# Rab9 promoter act: qHTS Assay for Rab9 Promoter Activators. Huh7 Rab9 promoter-luciferase reporter, luminescence, 24 h. Potency, µM (highest dose often 9.22 µM), hits mostly activators. hit rate 2.8% among 320,000. AID 485297, 2010; further: nearly all actives have a fitted effect of over 60% in size
#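 Cells were plated at 1500 per well in reduced-serum medium with 10% FBS and left 2 h. Compound in DMSO was then added for 24 h at 37 °C. Reporter signal was read by luminescence after 10 min with luciferase detection reagent.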
# FLuc counter: qHTS profiling assay for firefly luciferase inhibitor/activator using purifed enzyme and Km concentrations of substrates (counterscreen for miR-21 project) | purified FLuc, Km substrates, luminescence inhibition | Potency, µM (highest dose often 57.5 µM), usual class: inhibitors | Luciferin 4-monooxygenase (Photinus pyralis), P08659 | hit rate 6.9% among 360,000 | AID 588342, 2011; further: nearly all actives have a fitted effect of over 55% in size
# Target sequence (P08659 whole entry, looked up): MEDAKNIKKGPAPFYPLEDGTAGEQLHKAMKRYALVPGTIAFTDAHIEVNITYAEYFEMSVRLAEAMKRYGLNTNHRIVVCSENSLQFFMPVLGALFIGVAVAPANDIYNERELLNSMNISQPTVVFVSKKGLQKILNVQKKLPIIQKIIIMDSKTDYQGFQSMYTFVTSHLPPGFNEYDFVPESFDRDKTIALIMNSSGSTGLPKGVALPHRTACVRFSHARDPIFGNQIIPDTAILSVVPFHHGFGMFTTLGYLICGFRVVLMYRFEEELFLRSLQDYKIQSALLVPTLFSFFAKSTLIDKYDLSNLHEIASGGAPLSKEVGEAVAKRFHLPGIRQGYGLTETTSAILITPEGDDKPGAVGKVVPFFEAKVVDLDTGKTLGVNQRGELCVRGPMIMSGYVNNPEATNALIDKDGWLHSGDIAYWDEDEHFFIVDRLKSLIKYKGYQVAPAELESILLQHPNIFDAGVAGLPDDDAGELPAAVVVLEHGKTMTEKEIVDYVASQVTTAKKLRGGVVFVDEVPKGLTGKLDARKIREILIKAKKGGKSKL
#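 Purified P. pyralis luciferase, 10 nM final, with Km-level 10 uM D-luciferin and 10 uM ATP in 50 mM Tris acetate pH 7.5, 10 mM Mg acetate, 0.01% Tween-20, 0.05% BSA; 6-point qHTS titration about 60 µM downward; luminescence read.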
# Hits are given with their value; – = inactive; ? = inconclusive; · = no result given; [ ] = remark or other dose. Compounds with a hit are over-represented: about 7.4% of the library has one in this group of screens. The call rests on the fitted dose curve; in most records, active means well fitted curve in the direction sought with a large enough effect; inconclusive means small, poorly fitted or top-dose-only effect, or another doubt; inactive means no such curve, though single readings can be large; an effect the other way counts as inactive or inconclusive.
SMILES,NPC1 promoter act,ELG1 genotoxic,SMN2 splice enh,KinaseGlo FLuc,Rab9 promoter act,FLuc counter
Clc1cccc(CSc2ncn(-c3ccccc3)n2)c1,–,?,?,–,–,19µM
COc1ccc(S(=O)(=O)N(CC(=O)Nc2ccc(OC)cc2OC)c2ccc(Cl)cc2)cc1,·,·,–,·,·,–
CCCCC/C=C\C/C=C\CCCCCCCC(=O)NCCc1ccc(O)c(O)c1,·,·,–,–,·,·
COC(=O)c1sc(NC(=O)c2cc(-c3ccccc3)nc3ccccc23)c(C#N)c1C,–,–,–,–,–,?
Cc1cc(C)c(S(=O)(=O)/N=C2\C=C(Nc3ccc(C(=O)O)cc3)C(=O)c3ccccc32)c(C)c1,–,–,·,·,–,?
COc1ccc2cc(-c3ccon3)ccc2c1,?,?,·,·,?,3µM
ClCCl,·,·,–,·,·,·
CCOc1ccc(S(=O)(=O)Nc2ccc3c(c2)c(C(C)=O)c(C)n3S(=O)(=O)c2ccc(OCC)cc2)cc1,·,·,–,·,·,–
ClC(Cl)(Cl)c1nc(N/N=C/c2ccncc2)c2ccccc2n1,–,–,–,–,–,–
COc1ccc(-n2nc(C(=O)NCC(=O)N3CCCC(C)C3)c3ccccc3c2=O)cc1 (stereo not given),–,–,·,·,–,5.36µM
Cc1cc([N+](=O)[O-])c(C)c(Br)c1C,·,·,–[9.22 µM],–[7.66 µM],·,·
Clc1ccc(-c2noc(CN3CCCC3)n2)cc1,?,10µM,?,–,?,19µM
Cc1csc(NC(=O)c2cc3c(C)nn(Cc4ccccc4Cl)c3s2)n1,–,–,–,–,–,11µM
COCCNS(=O)(=O)c1ccc(-c2ccc(S(=O)(=O)NCCOC)cc2)cc1,?,?,20µM,–,1µM,4.26µM
COc1ccc(S(=O)(=O)NCC(c2ccco2)S(=O)(=O)c2cccs2)cc1C (stereo not given),·,·,·,·,·,–
O=C1CCC(=O)N1CCCCCc1nc(-c2ccccc2)no1,–,20.6µM,–,–,?,?
CCCc1ccc(C(=O)/C=C/N(C)C)cc1,1.1µM,9.2µM,·,·,1.4µM,5.4µM
CN(C)c1ncccc1-c1nc2ccccc2s1,–,–,–,–,–,–
COc1ccccc1NC(CC(=O)c1ccccc1)C(=O)OCC(=O)c1ccc(C)cc1 (stereo not given),–,2.3µM,8.9µM,–,–,3.4µM
COC(=O)CCn1c(C)cc(C(=O)COc2ccccc2C(N)=O)c1C,–,–,–,–,–,?
CCOC(=O)c1ccccc1NC(=O)Cn1c(=O)n(CCC(=O)NCc2ccccc2OC)c(=O)c2ccccc21,·,·,–,·,·,–
Cc1cc(C(=O)CN2C(=O)NC3(CCCc4ccccc43)C2=O)c(C)n1Cc1cccs1 (stereo not given),–,–,–,–,–,6.01µM
Cc1ccc(S(=O)(=O)N/N=C/c2ccc(O)c(O)c2)cc1[N+](=O)[O-],–,–,–,–,–,–
Cc1ccc(N/C=C2/Sc3ccccc3NC2=O)cc1,?,?,?,–,3.16µM,1.9µM
Cc1ccc2sc(-c3ccc(N)cc3)nc2c1,·,·,0.63µM,·,·,0.17µM
SMILES,NPC1 promoter act,ELG1 genotoxic,SMN2 splice enh,KinaseGlo FLuc,Rab9 promoter act,FLuc counter
Cc1cccc(-c2noc(CCc3ccccc3)n2)c1,?,?,–,–,2.82µM,12µM
CC(C)OCCCn1c(=O)c2ccccc2n2c(-c3cc(Cl)ccc3O)nnc12,·,·,·,·,·,–
CCCCNC(=S)N/N=C/c1sccc1C,–,–,–,–,–,–
COc1ccc(NC(=O)c2ccco2)cc1NC(=O)c1ccccc1F,–,–,·,·,–,–
Cc1cc(/C=C2\C(=N)N3N=CSC3=NC2=O)c(C)n1Cc1ccccc1,?,?,·,·,?,1.3µM
COc1cccc(/C(C)=N/NS(=O)(=O)c2ccc(Cl)cc2)c1,–,–,–,–,–,?
Nc1ccc(S(=O)(=O)O)cc1,·,·,–,·,·,·
CCC(C)NC(=O)CNC(=O)c1nn(-c2ccc(OC)cc2)c(=O)c2ccccc12 (stereo not given),–,–,·,·,–,–
CN(C)c1ccc(/C=N/NC(=O)c2ccccc2)cc1,2.8µM,?,11µM,?,0.89µM,5.4µM
N#C/C(C(=O)N1CCOCC1)=C1\Nc2ccccc2S1,–,?,?,–,–,16.9µM
CS(=O)(=O)N1CCc2cc(C(=O)NCc3ccccc3)ccc21,·,·,–,·,·,–
Nc1cccc2c1C(=O)N(C(=O)/C=C/c1cccc(F)c1)C2=O,–,–,–,–,–,21.3µM
CC12CCC(C/C1=N\N=C1\NC(=O)/C(=C\c3ccc(Cl)cc3)S1)C2(C)C (stereo not given),–,–,–,–,–,6µM
Cc1cc(C(=O)Nc2sc3c(c2C#N)CCC3)no1,–,6.51µM,?,–,–,5.36µM
Cc1ccc(-c2nc(-c3cc4c([nH]c3=O)CC(C)(C)CC4=O)sc2C)cc1,·,·,–,·,·,–
NS(=O)(=O)c1ccc(N=Nc2ncccc2O)cc1,·,·,–[9.22 µM],–[7.66 µM],·,·
Clc1ccc(/C=N/c2c(-c3ccco3)nc3ccccn23)cc1,–,?,–,?,?,15.1µM
CCCn1c(-c2ccc(F)cc2)nc2c(NCC3CCN(C)CC3)nc(C)nc21,·,·,–,–,·,·
O=C(/C=C/Nc1ccc(F)cc1)c1ccc(Oc2ncccn2)cc1,–,–,–,–,?,?
CC(CCN)(CCN)[N+](=O)[O-],·,·,–[9.22 µM],–[7.66 µM],·,·
CCOC(=O)c1ccc(NC(=O)Cc2noc3ccc(C)cc23)cc1,·,·,·,·,·,8.5µM
O=C(CC1CC2CCC1C2)Nc1nc(-c2ccccn2)cs1 (stereo not given),–,–,–,–,4µM,24µM
Cc1cc(NC(=O)CCCn2c(C)c3cnn(-c4ccccc4)c(=O)c3c2C)ccc1Br,·,·,–,·,·,–
CSc1ccccc1OCc1cc(C(=O)N2CCCC2c2nonc2C)no1 (stereo not given),2µM,?,·,·,2.2µM,8.5µM
COc1ccc(C(=O)N(c2ccc(C)cc2)S(=O)(=O)c2ccc(C)cc2)cc1,·,·,·,·,·,–
SMILES,NPC1 promoter act,ELG1 genotoxic,SMN2 splice enh,KinaseGlo FLuc,Rab9 promoter act,FLuc counter
O=C(c1ccc2c(c1)N(Cc1ccc(F)cc1)CCS2)N1CCN(c2ccccc2)CC1,·,·,–,·,·,–
CCOC(=O)c1c(C)oc2nc(C)nc(NCC3CCN(Cc4ccccc4C)CC3)c12,·,·,·,·,·,–
Cc1ccc(C(=O)Nc2ccccc2C(=O)NCC2CCCO2)cc1 (stereo not given),–,–,·,·,–,15.1µM
CCOC(=O)C1CCCN(C(=O)c2cc(-c3ccccc3)on2)C1 (stereo not given),?,?,22µM,–,4µM,–
Cn1c(-c2nc(-c3ccccc3)cs2)nc2ccccc21,·,·,·,–,·,·
COc1cc([C@@H]2Nc3c(F)cccc3[C@@H]3C=CC[C@@H]32)cc(Br)c1OC,·,·,–,·,·,–
O=C(/C=C/c1ccc(F)cc1)NCCC1=CCCCC1,?,–,?,–,?,15µM
Cc1cc(N2CCOCC2)nc2ccc(NC(=O)CCC(=O)N3CCCC(C)C3)cc12 (stereo not given),4µM,?,13µM,–,?,21µM

# Bioassay records from PubChem BioAssay.
